Among the data in PubChem BioAssay AID1851 (National Center for Advancing Translational Sciences (NCATS), 2009) are activity, negative = inhibition and AC50 values, retold here.

The campaign covered roughly 16,000 compounds. About 5,100 (32%) were called active. Roughly 25% stayed inconclusive and do not appear here. The list shows a part of the results. A number with no mark means an inactive call. The call rests on the fitted dose curve; in most records, active means well fitted curve in the direction sought with a large enough effect; inconclusive means small, poorly fitted or top-dose-only effect, or effect the other way; inactive means no such curve, though single readings can be large or run the other way.
On the % scale 0 is the no-effect control and ±100 the full control effect.

For the assay, the target named is Cytochrome P450 3A4 (Homo sapiens) (UniProt P08684). The experiment in a line: Cytochrome panel assay with activity outcomes. The conditions noted are these: recombinant CYP, pro-luciferin dealkylation, luminescence, p450-cyp3a4; series mostly up to 57.1 µM.
Chain of Cytochrome P450 3A4 (Homo sapiens) (P08684 whole entry, looked up): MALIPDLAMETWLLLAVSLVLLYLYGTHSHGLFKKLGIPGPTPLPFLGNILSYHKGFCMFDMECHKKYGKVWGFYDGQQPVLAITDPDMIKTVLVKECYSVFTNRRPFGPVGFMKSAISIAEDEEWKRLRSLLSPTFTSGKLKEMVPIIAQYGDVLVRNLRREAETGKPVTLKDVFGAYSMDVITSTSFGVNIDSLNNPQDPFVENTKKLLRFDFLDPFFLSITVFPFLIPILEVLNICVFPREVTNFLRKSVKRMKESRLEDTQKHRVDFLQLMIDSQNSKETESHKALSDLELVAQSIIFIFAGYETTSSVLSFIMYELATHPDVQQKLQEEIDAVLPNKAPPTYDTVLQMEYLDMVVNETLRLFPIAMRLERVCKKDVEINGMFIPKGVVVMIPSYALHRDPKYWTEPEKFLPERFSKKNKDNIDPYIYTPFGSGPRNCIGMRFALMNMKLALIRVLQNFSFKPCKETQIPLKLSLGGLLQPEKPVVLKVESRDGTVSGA
As to `CCN(CC)C(=O)CSc1nc2ccc(NC(=O)CSc3nnc(COc4ccccc4C)n3C)cc2s1`, the activity, negative = inhibition was -17.9% [at 2.29 µM]. Turning to `CCN1C(=O)[C@H]2[C@H]3[C@H](O)[C@H](O)C/C(=N/NC(=O)OCc4ccccc4)[C@@H]3CC[C@@H]2C1=O`, the activity, negative = inhibition is -8.99% [at 11.4 µM]. As usually defined, the AC50 is the concentration giving half of the maximal activity seen. As to `Cc1ccccc1-c1nc(NC2CC2)c2ccccc2n1`, the AC50 was 3.98 µM (active). As to `CN(C)Cc1ccc(C(C)(C)C)cc1-c1cc(C(C)(C)C)ccc1CN(C)C`, the activity, negative = inhibition was 0.94% [at 11.4 µM].

In the case of `CC(=O)[C@H](C(=N)C#N)C(=O)Nc1ccccc1`, the activity, negative = inhibition was 3.78% [at 11.4 µM]. In the case of `O=S(=O)(N/N=C\C=C\c1ccccc1)c1ccc(Br)cc1`, the AC50 is 14.1 µM (active). In the case of `COc1cccc(Cn2c(=O)c(-c3ccc(F)cc3)nc3cnc(N4CCNCC4)nc32)c1`, the AC50 was 15.8 µM (active). `COc1cc(/C=C(/C#N)c2nc3ccccc3[nH]2)ccc1OCC(=O)Nc1ccccc1C`: the AC50 is 1.26 µM (active). Regarding `Nc1cc(C(=O)O)[nH]c(=O)n1`, the activity, negative = inhibition is -11.2% [at 11.4 µM]. Turning to `Cn1c(=O)c2[nH]c(CSCc3ccccc3)nc2n(C)c1=O`, the activity, negative = inhibition is -25% [at 11.4 µM]. For the molecule `COC(=O)[C@@]1(Cc2ccccc2)[C@H]2c3cc(C(=O)N4CCCC4)n(Cc4ccccn4)c3C[C@H]2CN1C(=O)c1ccccc1`, the AC50 is 2 µM (active). In the case of `O=C(/C=C/c1ccc(Cl)cc1)Nc1ccc(N2CCCCC2)cc1`, the AC50 entry was “inactive”. As to `CC(=O)OC[C@H]1O[C@@H](O/N=C2/[C@H]3O[C@@H]3[C@@H](O)[C@H]3[C@H]2CCn2c(=O)n(-c4ccccc4)c(=O)n23)[C@H](OC(C)=O)[C@@H](OC(C)=O)[C@@H]1OC(C)=O`, the activity, negative = inhibition is -17.4% [at 11.4 µM]. Consider `FC(F)(F)c1cc(C(F)(F)F)c2ccc(N/N=C/c3cccc(Cl)c3)nc2n1`, for which the AC50 entry is “inactive”. Regarding `Cc1cc(C)c(NC(=O)C[C@H](CC(=O)O)c2cccc3ccccc23)c(C(=O)N2CCC3(CCCC3)CC2)c1`, the AC50 is 15.8 µM (active). For `CCN1CCN(c2cc(=O)n(-c3cc(Cl)ccc3C)c(=O)[nH]2)CC1`, the AC50 entry is “inactive”.

Turning to `CC(C)Cn1cnc2c(SCc3ccccn3)nc(N)nc21`, the activity, negative = inhibition was -22.1% [at 11.4 µM]. `CCOc1cc(CNCCO)c(Cl)cc1OCC(=O)NCCc1ccccc1`: the AC50 is 0.794 µM (active). Still for that read-out and setting: the same measure for `CS(=O)(=O)N1CCC2(CCN(c3cccc(-c4ccccc4)c3)CC2)CC1`: “inactive”.

On to `COc1cccc2c1C(=O)c1c(O)c3c(c(O)c1C2=O)C[C@@](O)(C(=O)CO)C[C@H]3O[C@H]1C[C@@H](N)[C@H](O)[C@@H](C)O1.[W]`, for which the activity, negative = inhibition is -15.2% [at 11.4 µM]. With `Cn1cccc1C(=O)N1CCC2(CCCN(c3ncccn3)C2)CC1`, the AC50 result was “inactive”.

Turning to `Cc1cccc(-c2n[nH]c([N+](=O)[O-])n2)c1`, the activity, negative = inhibition is -5.58% [at 2.29 µM]. As for `Cn1c(SCC(=O)NC2CC2)nnc1-c1cccc(NC(=O)c2ccccc2F)c1`, the AC50 is 12.6 µM (active). For the molecule `Cc1ccc(C(=O)COC(=O)c2ccccc2N2C(=O)C3C4CCC(C4)C3C2=O)cc1C` (stereo not given), the AC50 is 12.6 µM (active).

Consider `CCOC(=O)c1c(NC(=O)c2c(Br)cnn2C)c(C#N)nn1-c1ccccc1`, for which the AC50 entry is “inactive”.
